Experimental data reported in PubChem BioAssay AID1159580 (chemical genetic matrix, 2015).
Out of some 5,500 compounds screened, about 2,000 (36%) were called active. Inconclusive results (about 18%) are left out. No stated cut-off is given here; in the data, active means normalized growth mostly below about 0.91 (no sharp cut-off); inconclusive means no clear call, values can overlap the other calls; inactive means mostly above about 0.92. The list shows a part of the results.

Experiment: chemical genetic growth profiling, strain panel (AID 1159580);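 further: tested at 20 µM; growth read once vehicle control cultures reached saturation at 30 °C; 1 = growth at the plate median or of vehicle wells; lower values mean less growth of the strain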
Conditions: growth OD

Measured: normalized growth

CC1CC2C3CC(F)C4=CC(=O)C=CC4(C)C3(F)C(O)CC2(C)C1(O)C(=O)CO (centres undefined)
inactive: S. cerevisiae deletion strains, locus YJR043C, strain POL32, active compounds read low 1.08 | S. cerevisiae deletion strains, locus YJR075W, strain HOC1, active compounds read low 1.02 | S. cerevisiae deletion strains, locus YKL009W, strain mrt4, active compounds read low 1.01 | S. cerevisiae deletion strains, locus YKL068W, active compounds read low 1.01 | S. cerevisiae deletion strains, locus YKL085W, strain MDH1 (second series), active compounds read low 1.01 | S. cerevisiae deletion strains, locus YKL085W, strain MDH1, active compounds read low 1.01 | S. cerevisiae deletion strains, locus YKL160W, strain elf1, active compounds read low 0.984 | S. cerevisiae deletion strains, locus YKL190W, strain CNB1, active compounds read low 1.02 | S. cerevisiae deletion strains, locus YKR001C, strain vps1, active compounds read low 1.03 | S. cerevisiae deletion strains, locus YKR026C, strain gcn3, active compounds read low 0.998 | S. cerevisiae deletion strains, locus YKR091W, strain srl3, active compounds read low 1 | S. cerevisiae deletion strains, locus YLL001W, strain dnm1, active compounds read low 0.984 | S. cerevisiae deletion strains, locus YLL026W, active compounds read low 0.997 | S. cerevisiae deletion strains, locus YLL041C, strain sdh2, active compounds read low 0.999 | S. cerevisiae deletion strains, locus YLR027C, strain aat2, active compounds read low 0.997 | S. cerevisiae deletion strains, locus YLR039C, strain RIC1, active compounds read low 1.08 | S. cerevisiae deletion strains, locus YLR058C, strain SHM2, active compounds read low 1.02 | S. cerevisiae deletion strains, locus YLR102C, strain apc9, active compounds read low 1.02 | S. cerevisiae deletion strains, locus YLR221C, strain rsa3, active compounds read low 0.985 | S. cerevisiae deletion strains, locus YLR258W, strain gsy2, active compounds read low 0.995 | S. cerevisiae deletion strains, locus YLR262C, strain YPT6 (second series), active compounds read low 0.984 | S. cerevisiae deletion strains, locus YLR262C, strain YPT6, active compounds read low 1.08 | S. cerevisiae deletion strains, locus YLR268W, strain sec22, active compounds read low 1.02 | S. cerevisiae deletion strains, locus YLR320W, strain mms22, active compounds read low 0.993 | S. cerevisiae deletion strains, locus YLR330W, strain CHS5, active compounds read low 1.02 | S. cerevisiae deletion strains, locus YLR342W, strain FKS1 (second series), active compounds read low 1.1 | S. cerevisiae deletion strains, locus YLR342W, strain FKS1, active compounds read low 0.991 | S. cerevisiae deletion strains, locus YLR357W, strain rsc2, active compounds read low 1.01 | S. cerevisiae deletion strains, locus YLR370C, strain arc18, active compounds read low 1 | S. cerevisiae deletion strains, locus YLR371W, strain rom2, active compounds read low 1.01 | S. cerevisiae deletion strains, locus YLR384C, strain iki3, active compounds read low 0.986 | S. cerevisiae deletion strains, locus YLR418C, strain cdc73, active compounds read low 1 | S. cerevisiae deletion strains, locus YML016C, strain PPZ1, active compounds read low 1.02 | S. cerevisiae deletion strains, locus YML032C, strain rad52, active compounds read low 1.05 | S. cerevisiae deletion strains, locus YML120C, strain ndi1, active compounds read low 1 | S. cerevisiae deletion strains, locus YML124C, strain tub3, active compounds read low 1.02 | S. cerevisiae deletion strains, locus YMR058W, strain fet3, active compounds read low 1.01 | S. cerevisiae deletion strains, locus YMR078C, strain ctf18, active compounds read low 1.02 | S. cerevisiae deletion strains, locus YMR125W, strain sto1, active compounds read low 0.986 | S. cerevisiae deletion strains, locus YMR129W, active compounds read low 1 | S. cerevisiae deletion strains, locus YMR205C, strain PFK2, active compounds read low 0.984 | S. cerevisiae deletion strains, locus YMR223W, strain ubp8, active compounds read low 1.04 | S. cerevisiae deletion strains, locus YMR231W, strain pep5, active compounds read low 0.995 | S. cerevisiae deletion strains, locus YMR263W, strain SAP30, active compounds read low 1.04 | S. cerevisiae deletion strains, locus YMR307W, strain GAS1, active compounds read low 1.09 | S. cerevisiae deletion strains, locus YNL067W, strain RPL9B, active compounds read low 1.03 | S. cerevisiae deletion strains, locus YNL071W, strain lat1, active compounds read low 0.999 | S. cerevisiae deletion strains, locus YNL128W, strain TEP1, active compounds read low 1.01 | S. cerevisiae deletion strains, locus YNL153C, strain GIM3, active compounds read low 1.03 | S. cerevisiae deletion strains, locus YNL209W, strain ssb2, active compounds read low 0.996 | S. cerevisiae deletion strains, locus YNL233W, strain BNI4, active compounds read low 1.02 | S. cerevisiae deletion strains, locus YNL248C, strain rpa49, active compounds read low 1.01 | S. cerevisiae deletion strains, locus YNL250W, strain rad50, active compounds read low 1.04 | S. cerevisiae deletion strains, locus YNL271C, strain bni1, active compounds read low 1.03 | S. cerevisiae deletion strains, locus YNL298W, strain CLA4, active compounds read low 1.03 | S. cerevisiae deletion strains, locus YNL307C, strain MCK1, active compounds read low 1.05 | S. cerevisiae deletion strains, locus YNL322C, strain KRE1 (second series), active compounds read low 0.974 | S. cerevisiae deletion strains, locus YNL322C, strain KRE1, active compounds read low 1.02 | S. cerevisiae deletion strains, locus YNR049C, strain mso1, active compounds read low 0.992 | S. cerevisiae deletion strains, locus YNR052C, strain pop2, active compounds read low 1.03 | S. cerevisiae deletion strains, locus YOL006C, strain TOP1, active compounds read low 1.06 | S. cerevisiae deletion strains, locus YOL012C, strain htz1 0.779 | S. cerevisiae deletion strains, locus YOL147C, strain pex11, active compounds read low 1.02 | S. cerevisiae deletion strains, locus YOR001W, strain rrp6, active compounds read low 1.03 | S. cerevisiae deletion strains, locus YOR061W, strain CKA2, active compounds read low 1.02 | S. cerevisiae deletion strains, locus YOR069W, strain VPS5, active compounds read low 1.01 | S. cerevisiae deletion strains, locus YOR070C, strain gyp1, active compounds read low 1 | S. cerevisiae deletion strains, locus YOR080W, strain dia2, active compounds read low 0.995 | S. cerevisiae deletion strains, locus YOR083W, strain WHI5, active compounds read low 0.965 | S. cerevisiae deletion strains, locus YOR106W, strain vam3, active compounds read low 0.97 | S. cerevisiae deletion strains, locus YOR136W, strain idh2, active compounds read low 1.03 | S. cerevisiae deletion strains, locus YOR144C, strain elg1, active compounds read low 1.02 | S. cerevisiae deletion strains, locus YOR184W, strain ser1, active compounds read low 1.08 | S. cerevisiae deletion strains, locus YOR265W, strain rbl2, active compounds read low 1.01 | S. cerevisiae deletion strains, locus YOR270C, strain vph1, active compounds read low 0.928 | S. cerevisiae deletion strains, locus YOR290C, strain snf2, active compounds read low 0.988 | S. cerevisiae deletion strains, locus YOR316C, strain cot1, active compounds read low 1.03 | S. cerevisiae deletion strains, locus YPL051W, strain arl3, active compounds read low 0.989 | S. cerevisiae deletion strains, locus YPL055C, strain LGE1, active compounds read low 1.09 | S. cerevisiae deletion strains, locus YPL078C, strain atp4, active compounds read low 1.03 | S. cerevisiae deletion strains, locus YPL106C, strain sse1, active compounds read low 0.957 | S. cerevisiae deletion strains, locus YPL240C, strain hsp82, active compounds read low 1 | S. cerevisiae deletion strains, locus YPL241C, strain CIN2, active compounds read low 1.02 | S. cerevisiae deletion strains, locus YPR119W, strain clb2, active compounds read low 1.01 | S. cerevisiae deletion strains, locus YPR141C, strain kar3, active compounds read low 1.02 | S. cerevisiae deletion strains, locus YPR163C, strain tif3, active compounds read low 1.04 | S. cerevisiae deletion strains, locus YPR167C, strain met16, active compounds read low 1.01 | S. cerevisiae deletion strains, strain wtn01, active compounds read low 1.02 | S. cerevisiae strains, strain wild type, active compounds read low 1.03
